# Article PMC4336329 (PLoS ONE, 2015)
# The campaign covered roughly 310,000 compounds. About 2,200 (0.71%) showed an effect of 50% or more. The effect is printed as a negative number. The full list was thinned out, with strong results kept by preference.
# Target: human ether-à-go-go-related gene (hERG) potassium channel (human, UniProt Q12809)
# Test: primary screen, population patch clamp on CHO cells stably expressing hERG; higher = less effect of the substance
# human ether-à-go-go-related gene (hERG) potassium channel, sequence (Q12809 whole entry, looked up): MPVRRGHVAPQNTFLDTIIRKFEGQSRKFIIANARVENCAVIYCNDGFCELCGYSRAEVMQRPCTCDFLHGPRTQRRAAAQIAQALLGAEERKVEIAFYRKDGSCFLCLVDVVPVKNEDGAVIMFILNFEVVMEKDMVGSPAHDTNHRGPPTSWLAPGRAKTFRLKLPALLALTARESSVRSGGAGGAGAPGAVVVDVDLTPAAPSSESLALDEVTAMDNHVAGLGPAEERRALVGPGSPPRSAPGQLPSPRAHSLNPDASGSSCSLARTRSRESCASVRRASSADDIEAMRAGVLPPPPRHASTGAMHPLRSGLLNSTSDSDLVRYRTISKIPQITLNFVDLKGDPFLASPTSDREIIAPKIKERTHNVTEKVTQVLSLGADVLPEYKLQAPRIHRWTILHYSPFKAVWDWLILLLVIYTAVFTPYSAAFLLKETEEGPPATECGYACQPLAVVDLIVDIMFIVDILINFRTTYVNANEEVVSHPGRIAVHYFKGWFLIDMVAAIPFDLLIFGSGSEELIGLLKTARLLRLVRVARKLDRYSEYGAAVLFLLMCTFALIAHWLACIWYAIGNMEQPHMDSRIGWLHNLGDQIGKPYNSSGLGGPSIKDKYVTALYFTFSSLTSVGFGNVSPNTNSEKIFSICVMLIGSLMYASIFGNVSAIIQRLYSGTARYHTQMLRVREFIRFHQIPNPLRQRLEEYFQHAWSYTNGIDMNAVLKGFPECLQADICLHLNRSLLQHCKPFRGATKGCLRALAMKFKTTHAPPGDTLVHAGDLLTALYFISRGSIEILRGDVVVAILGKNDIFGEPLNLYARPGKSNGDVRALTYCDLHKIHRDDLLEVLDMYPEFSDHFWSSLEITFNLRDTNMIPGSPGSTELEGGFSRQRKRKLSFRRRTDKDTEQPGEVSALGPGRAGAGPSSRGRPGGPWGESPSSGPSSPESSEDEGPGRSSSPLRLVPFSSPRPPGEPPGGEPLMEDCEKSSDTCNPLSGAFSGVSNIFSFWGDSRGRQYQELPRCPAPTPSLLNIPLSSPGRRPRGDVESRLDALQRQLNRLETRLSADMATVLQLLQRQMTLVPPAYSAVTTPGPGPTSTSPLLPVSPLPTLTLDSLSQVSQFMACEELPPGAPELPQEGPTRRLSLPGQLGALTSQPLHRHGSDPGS
row,SMILES,"hERG current change (%, negative = inhibition) at 1uM [%]"
1,Cc1ccccc1OCC(=O)OCC(=O)c1ccc[nH]1,10.2
2,O=C(Nc1ccccc1N1CCCC1)c1cc(S(=O)(=O)N2CCOCC2)ccc1Cl,-9.58
3,Br.N=C1c2ccccc2CN1c1ccc(N2CCOCC2)c(S(=O)(=O)Nc2ccc(Cl)cc2)c1,-89.2
4,C=CCn1c(SCC(=O)NCc2ccc3c(c2)OCO3)nnc1-c1cccnc1,8.01
5,COc1ccc(CCNC(=O)C2CCCN(Cc3nc(-c4cccc(Cl)c4)oc3C)C2)cc1OC (stereo not shown),-76.7
6,O=C(OCC(=O)N(C1CCCCC1)C1CCCCC1)c1ccco1,9.71
7,CC(C)CN1CCC(=O)N([C@H](CO)c2ccccc2)CC1,12.6
8,COc1ccc(CC2(CO)CCN(C/C=C/c3ccccc3OC)CC2)cc1,-71.4
9,COc1cccc(N2CCN(CC(=O)C34CC5CC(CC(C5)C3)C4)CC2)c1,14
10,COc1ccc(CN2CCC(C(=O)Nc3ccc(Oc4ccccc4)nc3)CC2)cc1F,-37.8
11,Brc1cc2c(cc1Br)OCCOCCOCCO2,5.78
12,CCCCN1C(=O)C(=O)N(CC(=O)NC2CCCc3ccccc32)C1=O (stereo not shown),8.35
13,CCC(C)NC(=O)C(=O)NCc1ccncc1 (stereo not shown),10.8
14,CCOC(=O)C1(CCCc2ccccc2)CCN(Cc2ccn[nH]2)CC1,-27.8
15,Cc1nnc(NC(=O)CSc2ccc(-c3ccc(Cl)cc3)nn2)s1,12.4
16,O=C(c1ccc2c(c1)OCO2)C1CCCN(Cc2ccc(OC(F)F)cc2)C1 (stereo not shown),-53
17,CCOC(=O)N1CCN(C(C)C(=O)c2c[nH]c3ccccc23)CC1 (stereo not shown),-0.111
18,CCOc1ccc(-c2cn3ccccc3n2)cc1,-1.48
19,CC1CN(CC(O)COC(c2ccc(Cl)cc2)c2ccc(Cl)cc2)CC(C)O1.Cl (stereo not shown),-2.64
20,COc1ccc(C=O)cc1Cn1c(=O)n(CCC(=O)NCc2ccco2)c(=O)c2sccc21,5.91
21,Cc1ccc(CN(c2ccc(C(=O)NCc3cccnc3)cc2)S(C)(=O)=O)cc1,1.51
22,Cn1c2ccccc2c2c(C(=O)NCc3ccco3)cn(C3CCCCC3)c(=O)c21,7.44

row,SMILES,"hERG current change (%, negative = inhibition) at 1uM [%]"
1,COc1ccc(CN2C3CCC2CC(NC(=O)c2cccc(F)c2)C3)cc1 (stereo not shown),-81.1
2,Cc1ccc(C(=O)N/C(=C\c2cccs2)C(=O)N2CCN(C)CC2)cc1C,-77.2
3,Cc1ccccc1OCCC(=O)Nc1ccccc1C(=O)N1CCCCC1,10.9
4,O=C1N(Cc2cccc(Cl)c2)C[C@@H]2C[C@@H](c3ccccn3)N3CCC[C@@]123,7.23
5,COc1cccc(NC(=O)NC2(C(F)(F)F)Oc3ccccc3O2)c1,8.19
6,Cc1cccn2c(=O)nc(SCC(=O)NCc3ccco3)nc12,4.54
7,CCCCN(CCCC)CCNC(=O)CN1C(=O)CSc2ccc(S(=O)(=O)N3CCCCC3)cc21,-51.7
8,CCn1nccc1C(=O)Nc1nc2ccccc2n1CCN1CCCCC1,-11.2
9,CC(=O)NC(=S)NNC(=O)C(c1ccccc1)c1ccccc1,15
10,COCCCNC(=O)c1cc(C)nc2ccc(F)cc12,-1.73
11,CCn1c(SCC(=O)Nc2ccc(C)cc2)nc2nc3c(cc2c1=O)COC(C)(C)C3,-76.5
12,CCC1CCC(N2CCN(c3ccc([N+](=O)[O-])cc3)CC2)CC1 (stereo not shown),-74.5
13,Cc1ccc(N2C(=O)C(CN3CCCCC3)C2c2ccccc2)cc1 (stereo not shown),-4.6
14,Cc1cccc(OCCNC(=O)CCNS(=O)(=O)c2ccc3ccccc3c2)c1,6.04
15,COc1ccc(CNc2nc3c(c(=O)n(Cc4ccc(Br)cc4)c(=O)n3C)n2C)cc1,-10.5
16,O=C(Cn1c(=O)c(C(F)(F)F)nc2ccccc21)N1CCC2(CC1)OCCO2,-0.212
17,O=C(CCC1CCCCC1)NCCN1C2=NC[C@@H](Cc3ccccc3)N2C[C@H]1Cc1ccc(O)cc1,-0.771
18,CCn1c(SCC(=O)Nc2nc(C)c(C)s2)nnc1-c1ccco1,-11.2
19,COc1ccccc1CN1CCC(n2nccc2NC(=O)CCCc2ccccc2)CC1,-42.7
20,CCc1ccc(-n2nnnc2SCC(=O)Nc2ccc(NC(C)=O)cc2)cc1,20.4
21,CC1CCN(CCOc2ccc(C(=O)c3ccccc3)cc2)CC1.O=C(O)C(=O)O,3.49
22,Cc1ccccc1OCCN=Cc1c(O)n(C)c(=O)n(C)c1=O,10.2

row,SMILES,"hERG current change (%, negative = inhibition) at 1uM [%]"
1,COc1ccc(C)cc1S(=O)(=O)NCC(c1ccc2c(c1)OCO2)N1CCN(C)CC1 (stereo not shown),-54.9
2,CCOc1ccc(Br)cc1C1C(C(=O)OC)=C(N)Oc2cc(N(C)C)ccc21 (stereo not shown),16.6
3,CCCCN(Cc1ccccc1)C1CCN(CCc2ccccc2)CC1,-13.4
4,Cc1ccc(C(=O)N/C(=C\c2sccc2C)C(=O)NCc2ccncc2)cc1,-1.07
5,CCN(CC1CCCO1)C(=O)c1cc(COc2ccc(OC)cc2Cl)on1 (stereo not shown),5.36
6,COc1ccc(OC)c(CN2CCC(CNC(=O)Nc3cccc(Cl)c3)CC2)c1,-26.3
7,O=C(CNC(=O)c1ccc(F)cc1)c1ccc(Cl)cc1,19.6
8,Cc1cc2oc(=O)cc(CN3CCN(S(=O)(=O)/C=C/c4ccccc4)CC3)c2cc1C,14.5
9,CC1CN(C(=O)c2c([N+](=O)[O-])cnn2C)CC(C)O1 (stereo not shown),1.78
10,CCOc1cccc(CNc2ccc(O)cc2)c1OCc1ccc(Cl)cc1Cl,10.8
11,O=C(Nc1ccc(Cl)cc1)Nc1ccc2c(c1)OCO2,12.5
12,COc1ccccc1CCNC(=O)c1ccc(OC)c(OC2CCN(C(C)C)CC2)c1,-4.22
13,O=C(O)c1ccc2c(c1)C(=O)N(c1cc([N+](=O)[O-])ccn1)C2=O,10.8
14,O=C1C=C(NCc2ccncc2)CC(c2ccccc2)C1 (stereo not shown),-22.8
15,Cn1c(=O)c2c(nc(N3CCN(c4ccc([N+](=O)[O-])cc4)CC3)n2C)n(C)c1=O,-81.7
16,C=CCNC(=O)c1cc2c(=O)n3cc(C)ccc3nc2nc1NCC1CCCO1 (stereo not shown),-82
17,COC(=O)CSc1nnc(CSc2nc(C)cc(C)n2)n1Cc1ccco1,11.5
18,COc1cc2ccccc2cc1C(=O)N1CC(C)CC(C)C1 (stereo not shown),-3.89
19,CCCCOc1ccc(C(O)(CCC)CCN2CCOCC2)cc1 (stereo not shown),-11
20,Cc1ccc(-c2csc(N3CCC(NS(=O)(=O)c4ccc5c(c4)OCCO5)CC3)n2)cc1,9.83
21,O=C(c1ccc(Cl)cc1)C1CCCN(Cc2ccc3ncccc3c2)C1 (stereo not shown),-2.91
22,COc1ccc(C(CCNCc2ccc(N(C)C)cc2)C(C)C)cc1 (stereo not shown),2.49

row,SMILES,"hERG current change (%, negative = inhibition) at 1uM [%]"
1,O=C(NCCCCc1ccccc1)Nc1cccc(F)c1,4.51
2,COc1ccc(OCc2cc(C(=O)N(C)CC3CCCCO3)no2)c(Cl)c1 (stereo not shown),-1.77
3,CCCc1cc(C(=O)NCCc2ccccc2)no1,-4.85
4,Cc1cccc(-c2c3c(=O)n(C)c(=O)n(C)c3cn2-c2ccc(O)cc2)c1,13.8
5,COc1cccc(NC(=O)C(NCC(C)(C)CN(C)C)c2ccccc2)c1.O=C(O)C(=O)O (stereo not shown),-12.7
6,COc1ccc(CNCC(O)(c2ccccc2)c2ccc(F)cc2)cc1 (stereo not shown),-45.9
7,CN(C)CCNC(=O)/C(=C/c1ccc(-c2ccc(Cl)cc2)o1)NC(=O)c1ccccc1,-82
8,CCN(CC(=O)NCc1ccc(Cl)cc1)C(=O)Cc1ccc(OC)cc1,-66.9
9,CCOC(=O)CSc1nc(Cc2ccccc2)nc2ccccc12,3.08
10,CCOc1ccc2nc(N3CCCC(C(=O)NCCCN4CCCCC4)C3)sc2c1 (stereo not shown),-11.7
11,CCCCN(CCCC)/C(N)=N/c1nc(C)cc(C)n1,-51.8
12,CCOC(=O)C1CCN(Cc2ccc(Cl)nc2)CC1,11.6
13,CN(C(=O)c1ccc(Cl)cc1)C1=CCCCC1CCC#N (stereo not shown),0.644
14,O=C(CN1CCN(Cc2ccc(F)cc2)CC1)Nc1nc2ccccc2s1,-54
15,COC(=O)c1sc(NC(=O)c2cc(-c3ccccc3)nc3ccccc23)c(C#N)c1C,-6.75
16,CN(C/C=C/c1ccccc1)Cc1cccc2ccccc12.Cl,5.76
17,OCC1(Cc2ccccc2)CCN(C2CCN(c3ccc(F)c(F)c3)CC2)CC1,-124
18,CC(C)c1csc(CN2CCN(Cc3ccc(F)c(F)c3)C(CCO)C2)n1 (stereo not shown),2.23
19,CN(C)CCCN(C(=O)CCc1ccccc1)c1nc2ccc(F)cc2s1.Cl,-24.8
20,CCN(CC(=O)Nc1ccc(NC(C)=O)cc1)C(=O)c1cc2c(s1)CCCCC2,2.11
21,O=c1ccc(-c2nc3ccccc3n2Cc2ccc(Cl)cc2)c[nH]1,-50.5
22,CCN1C(=O)/C(=C/c2ccc(N(CC)CC)cc2OC)C(=O)NC1=S,5.05
